We go through ten compounds from PubChem BioAssay (EPA / NIEHS).

The structures appear in SMILES notation. “And” between values parts separate entries of the source, which are not always exact repeats. Equal entries are not always repeated. The source holds several records for some structures; these can differ, active in one and inactive in another. The source made the active and inactive calls. Rule for the calls: active = hit-call score of the fitted dose curve at least 0.9, where 1 is the maximum; inconclusive = response in the unintended direction; inactive = score below 0.9.

The test system of the experiment is rat Monoamine Oxidase, MAO-A, Central (MAOAC), gene 29253. As to the kind of experiment: NVS_ENZ_rMAOAC: NovaScreen (NVS) Enzymatic Assay for rat Monoamine Oxidase, MAO-A, Central (MAOAC) (AID 2283243).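 Note: potency refers to inhibition seen as signal drop below DMSO baseline.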 As to the method: NVS_ENZ_rMAOAC is a biochemical, single-readout assay that uses extracted gene-proteins from Rat brain in a tissue-based cell-free assay. Measurements were taken 1.5 hours after chemical dosing in a 96-well plate.NVS_ENZ_rMAOAC is one of one assay component(s) measured or calculated from the NVS_ENZ_rMAOAC assay. It is designed to make measurements of enzyme activity, a form of enzyme reporter, as detected with scintillation counting signals by Lysate-based radiodetection technology.Data from the assay component NVS_ENZ_rMAOAC was analyzed into 1 assay endpoint. This assay endpoint, NVS_ENZ_rMAOAC, was analyzed in the positive analysis fitting direction relative to DMSO as the negative control and baseline of activity. Using a type of enzyme reporter, loss-of-signal activity can be used to understand changes in the enzymatic activity as they relate to the gene Maoa. Furthermore, this assay endpoint can be referred to as a primary readout, because this assay has produced multiple assay endpoints where this one serves a enzymatic activity function. To generalize the intended target to other relatable targets, this assay endpoint is annotated to the oxidoreductase intended target family, where the subfamily is monoamine oxidase.
Binding assays used specific radioligands (tritiated, iodinated) with non-radioactive competitive displacement ligands in agonist or antagonist protocols (as indicated) and various reference compounds and inhibitors to titrate specific binding to receptors and transporters. Most enzyme assays (CYPs, kinases, phosphatases, proteases, HDACs) used recombinant protein and specific substrates (fluorescence mostly, some colorimetric and radioactive) and inhibitors, followed by a biochemical separation of substrate and product. All assays for the biochemical HTS were initially run in duplicate at a single concentration (10 uM for CYP450 assays and 25 uM for all others). […] Each assay was run with positive and negative controls, and concurrent controls on every plate. The follow-up (secondary) screen tested active chemical-pairs in concentration series, as well as a few additional assays not tested in the primary screen, some selected negative inactives, and several cases re-run in the concentration series for confirmatory purposes.
Consider `Cc1ccc(-c2c(Cl)nc(C#N)n2S(=O)(=O)N(C)C)cc1`, for which the AC50 was 4.79 µM (active).

Turning to `O=C(Nc1ccccc1)Nc1ccnc(Cl)c1`, the half-maximal activity concentration (AC50) was 25 µM (active).

With `COc1nc(C)nc(NC(=O)NS(=O)(=O)c2ccccc2Cl)n1`, the outcome was inactive and the AC50 was 37.7 µM (active).

In the case of `COC(=O)c1ccccc1C(=O)OC`, the call was inactive.

Turning to `Oc1ccccc1-c1ccccc1`, the AC50 was 25 µM (active).

Regarding `CCNc1nc(Cl)nc(NC(C)C)n1`, the concentration at half-maximal activity (AC50) is 25 µM (active) and 8.22 µM (active); the call was inactive.

Consider `CC1=C(C(=O)Nc2ccccc2)SCCO1`, for which the AC50 is 17.5 µM (active).

Consider `Fc1ccc(Oc2ccnc3cc(Cl)cc(Cl)c23)cc1`, for which the call was inactive.

As to `CC1COC(Cn2cncn2)(c2ccc(Oc3ccc(Cl)cc3)cc2Cl)O1` (configuration not stated), the AC50 was 1.8 µM (active).

Consider `CON(C)C(=O)Nc1ccc(Cl)c(Cl)c1`, for which the AC50 is 20.5 µM (active) [middle of 4 runs].
